# HT1080 IDH1KD tx = HT-1080 IDH1 knockdown cell toxicity (counter line); HT-1080 IDH1 knockdown viability, ATP luminescence, 48 h; Potency, µM (highest dose often 46.1 µM), inactives show at the top dose activity, negative = toxicity, usual class: cytotoxic; actives 2% (n = 360,000); AID 686971;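 further: potency means the concentration at half of the fitted maximal effect; 0% = DMSO wells and -100% = cell-free medium wells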
#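 IDH1KD HT-1080 cells, 750/well, RPMI + 5% FBS; compound pinned after 2 h settling; 48 h, 37 °C; CellTiter-Glo luminescence; % activity normalised to DMSO and no-cell wells; curves fitted, classed by r2 and efficacy.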
# TDP1 cell CPT = DT40-hTDP1 cell growth loss with CPT | actives 12% (n = 420,000) | chicken DT40 Tdp1-/-;hTDP1 cells + 20 nM CPT, ATP luminescence, 48 h | Potency, µM (doses to about 46.2 µM), for the others: at the top dose activity change, negative = growth inhibition, actives largely listed as inhibitors; further: potency means the concentration at half of the fitted maximal effect; nearly all actives have a fitted effect of over 55% in size
#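 Cell growth measured by CellTiter-Glo luminescence after a minimum 48 h, 37 C compound exposure with 20 nM CPT in Tdp1-knockout DT40 cells stably expressing hTDP1, seeded 400/well; qHTS titration format.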
# IL-1B inflam inh = inflammasome signaling inhibition, IL-1 beta readout | THP-1 LPS/ATP IL-1B secretion, AlphaLISA, 16 h; hits give low values | activity change, % at 57.5 µM | actives 4.7% (n = 360,000); in the data active means activity change below about -50%; inconclusive means mostly about -30% to -49%
#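 Secreted IL-1B measured by AlphaLISA bead assay after 16 h compound exposure of THP-1 cells; compounds (final up to 57.5 uM) added 1 h before LPS (250 ng/mL) and ATP (1.25 mM) stimulation; lower signal means less secretion.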
# DT40 TDP1 no CPT = qHTS for Inhibitors of human tyrosyl-DNA phosphodiesterase 1 (TDP1): qHTS in cells in absence of CPT | DT40 Tdp1-/- hTDP1 cells, no CPT, ATP luminescence, 48 h | Potency, µM (top dose mostly 46.2 µM), without a hit: at the highest dose activity change, negative = growth inhibition, most hits filed as inhibitors | actives 15% (n = 420,000) | AID 686978, 2013; further: potency means the concentration at half of the fitted maximal effect; nearly all actives have a fitted effect of over 55% in size
#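 DT40 Tdp1-/-;hTDP1 cells, no CPT (DMSO vehicle only), 400 cells/well; compounds pin-transferred; ≥48 hr, 37 °C; CellTiter-Glo 30 min RT dark, luminescence read.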
# HT1080-NT tox = kills 2HG-producing HT-1080-NT fibrosarcoma cells; AID 686970; Potency, µM (doses to about 46.1 µM), without a hit: top-dose activity, negative = less viability, actives largely listed as cytotoxic; HT-1080-NT fibrosarcoma viability, CellTiter-Glo ATP luminescence, 48 h; actives 1.6% (n = 360,000);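 further: NT is the 2HG producing partner of a matched IDH1 knockdown line; potency means the concentration at half of the fitted maximal effect; 0% = DMSO-treated cells and -100% = media-only wells without cells; nearly all actives have a fitted effect of over 55% in size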
#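 Read-out is CellTiter-Glo luminescence after 10 minutes at room temperature, following 48 hours' compound treatment of HT-1080-NT cells (750 cells/well, RPMI, 5% FBS, 37 degrees C).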
# * = called active by the depositor; i = inactive; ? = inconclusive; / = no result given. Most compounds without a hit are left out; they make up all but 19% or so of the library. Unless noted, the call rests on the fitted dose curve; in most records, active means well fitted curve in the direction sought with a large enough effect; inconclusive means small, poorly fitted or top-dose-only effect, or another doubt; inactive means no such curve, though single readings can be large; an effect the other way counts as inactive or inconclusive. Unless noted, on the % scale 0 is the no-effect control and ±100 the full control effect.
SMILES,HT1080 IDH1KD tx,TDP1 cell CPT,IL-1B inflam inh,DT40 TDP1 no CPT,HT1080-NT tox
O=C(c1ccco1)N1CCCC(c2nc3c(nnn3Cc3ccccc3)c(=O)[nH]2)C1 (stereo unspecified),0%,5%,16,4%,-21%
CCOC(=O)c1ccc(NC(=O)CCc2c(C)nc3nc[nH]n3c2=O)cc1,/,13%,/,2%,/
CCCSCCCNC(=O)C1CCN(C(=O)c2cnn(-c3ccccc3)c2-n2cccc2)CC1,/,18µM*,/,?,/
CC(=O)Nc1ccc(NC(=O)c2cc(-n3cnnc3)ccc2Cl)cc1,8%,2%,-1,1%,2%
Cc1c(C(=O)NCCN2CCOCC2)cnn1-c1nccc(-c2cc3ccccc3o2)n1,/,-17%,/,-18%,/
COc1cc2nc(N3CCCN(C)CC3)nc(NC3CCN(Cc4ccccc4)CC3)c2cc1OC,7.1µM*,2.5µM*,/,4µM*,10µM*
Cc1c(NC(=O)[C@@H](NC(=O)c2ccc(Cl)c([N+](=O)[O-])c2)C(C)C)c(=O)n(-c2ccccc2)n1C,0%,3%,-94*,?,-2%
Cc1ccccc1NS(=O)(=O)c1ccc(C(=O)NCC(C)(C)N2CCOCC2)cc1,-10%,?,2,?,-15%
COc1ccc(C(O)(CCN2CCOCC2)c2ccccc2)cc1 (stereo unspecified),4%,3%,-4,-13%,-6%
CCc1ccc(-c2csc(NC(=O)C3=NN(c4ccccc4)C(=O)CC3)n2)cc1,?,?,53,26µM*,?
COc1cccc(CN2CCC(c3nnc(SCC4CCCO4)n3C)CC2)c1O (stereo unspecified),/,-3%,/,1%,/
COC(=O)c1cc(C(=O)N2CCN(c3cccc(Cl)c3)CC2)cc([N+](=O)[O-])c1,0.46µM*,0.65µM*,61,0.92µM*,0.52µM*
C[C@H](CO)N1C[C@H](C)[C@@H](CN(C)C(=O)Nc2ccc3c(c2)OCO3)Oc2c(NC(=O)Nc3ccc(C(F)(F)F)cc3)cccc2C1=O,?,13µM*,0,?,?
Cc1ccc(-c2nnc(SCC(=O)N3CC(C)CC(C)C3)o2)cc1C (stereo unspecified),4%,26µM*,5,21µM*,7%
CC(C)C[C@H]1CNC(=O)C(=O)N1CC1CCN(CC2CCC(C)CC2)CC1 (stereo partly specified),12%,0%,-15,1%,1%
OCC1=C[C@@H](O)[C@@H]2C=CO[C@@H](O[C@@H]3O[C@H](CO)[C@@H](O)[C@H](O)[C@H]3O)[C@H]12,6%,6%,27,11%,12%
COc1cc2c(oc(=O)c3cc(C)cc(OC)c32)c2c(C3OC(C)C(O)C(C)(O)C3O)ccc(O)c12 (stereo unspecified),?,1.5µM*,-101*,1.5µM*,?
c1cncc(Nc2nc(-c3ccncc3)cs2)c1,?,?,?,?,-3%
COc1ccc(CNC(=O)c2ccc(-c3c(C)noc3C)c3ccoc23)cc1OC,-9%,?,87,?,1%
CCCCCCSc1ccc([C@@H]2[C@@H]3C(=O)N(C)C(=O)[C@@H]3[C@]3(C(=O)OC)CCCCN23)cc1,?,9.2µM*,?,26µM*,?
COc1ccccc1/C=C/c1nc(S(=O)(=O)c2ccccc2)c(N(C)C)o1,5%,?,-62*,?,10%
O[C@@H]1CN(Cc2ccc(-n3cccn3)cc2)CC[C@H]1N1CCN(c2ccccc2F)CC1,-14%,13µM*,-62*,3.7µM*,?
CC(C)OCCCNC(=O)c1cccc2c1C(=O)c1ccc(Cl)cc1S2(=O)=O,9%,-27%,-77*,-28%,24%
Cc1ccc(C(=O)Nc2ccon2)cc1S(=O)(=O)N1CCCC1,-1%,-23%,9,-20%,-4%
Cc1cc(C)n(-c2ccc(Cl)c(C(=O)Nc3ccc(-c4nnc5n4CCCCC5)cc3)n2)n1,8%,2.1µM*,-12,1.8µM*,8%
Fc1ccc(NC(=S)NN=C2CCCCCC2)cc1,10µM*,?,3,?,8.9µM*
Cc1cc(C(=O)CSc2cccc[n+]2[O-])c(C)n1-c1ccccc1,-15%,-16%,12,?,-7%
Cc1ccc(C(=O)N2CCN(Cc3nc4sc5c(c4c(=O)[nH]3)CCCC5)CC2)cc1,12%,29µM*,9,21µM*,7%
Cc1ccc(NC(=S)N2CCN(S(C)(=O)=O)CC2)cc1Cl,6%,-17%,i,-9%,0%
